Experimental data reported in PubChem BioAssay (NCI).
The panel holds about 83,000 compounds, 20% with a hit somewhere; the sample as a whole holds those more often.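 Method: cells in 96-well plates; compound added at one concentration; 48 h incubation; percent growth measured; values under 10 scored active.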 Calls of active or inactive are those of the source.

test system: HL-60(TB) leukemia; test: NCI-60 one-dose screen, 48 h (100 = growth as untreated, 0 = no growth, -100 = all killed); settings: 10 µM unless noted

| SMILES | growth |
| --- | --- |
| O=S(=O)(/N=C1C=C/C(=N\S(=O)(=O)c2ccccc2)c2ccccc2\1)c1ccccc1 | 100% (inactive) |
| C=C1CC[C@@H]2[C@](C)(COC(C)=O)[C@H](OC(C)=O)CC[C@@]2(C)[C@@H]1CC(Nc1ccc(S(=O)(=O)Nc2nccs2)cc1)C1=CCOC1=O (stereo not given in full) | -20.9% (active) |
| NC(=S)N/N=C(/c1ccccc1)c1ccccc1N | 73.3% (inactive) |
| Cc1ccc(-c2nc(N3CCN(CC(=O)Nc4ccc(Cl)c(C(F)(F)F)c4)CC3)c3ccccc3n2)cc1 | 97.6% (inactive) |
| O=C1c2ccc3c4c(ccc(c24)C(=O)N1CCCNCc1ccccc1)C(=O)N(CCCNCc1ccccc1)C3=O | -71.3% (active) |
| Cn1cc(-c2nc(-c3c[nH]c4ccccc34)cs2)c2cccnc21 | 6.19% (active) |
| CC(C)C[C@H](C(=O)N[C@H](C(N)=O)C(C)C)N1CC=CCN(OCc2ccccc2)S1(=O)=O | 119% [2.5 µM] (inactive) |
| COc1ccc2nc(-n3nc(C)cc3C)c(-n3nc(C)cc3C)nc2c1 | 104% (inactive) |
| OC(c1ccc(F)c(C(F)(F)F)c1)c1cnccc1NC1CCCCC1 (stereo not given) | 30.9% (inactive) |
| CCOC(=O)CSCCC#N | 118% (inactive) |
